# Screening data deposited in PubChem BioAssay by National Center for Advancing Translational Sciences (NCATS).
# IL1B secr inh: blocks inflammasome-driven IL-1 beta release. THP-1 LPS/ATP IL-1B secretion, AlphaLISA, 16 h; hits give low values. activity change, % at 57.5 µM. hit rate 4.7% among 360,000; in the data active = activity change below about -50%; inconclusive = mostly about -30% to -49%; also: % is scaled to controls: 0 for no effect and ±100 for the full control effect
#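 THP-1 cells pretreated 1 hr with compounds (up to 57.5 uM final), then stimulated with LPS (250 ng/mL final) plus ATP (1.25 mM final); secreted IL-1B measured by AlphaLISA after 16 hr, decreased signal indicating inhibition.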
# TDP1 cell CPT: DT40-hTDP1 cell growth loss with CPT | chicken DT40 Tdp1-/-;hTDP1 cells + 20 nM CPT, ATP luminescence, 48 h | Potency, µM (highest dose often 46.2 µM), without a hit: at the top dose activity change, negative = growth inhibition, hits mostly inhibitors | hit rate 12% among 420,000; also: potency is read from the fitted curve at half-maximal effect; % is scaled to controls: 0 for no effect and ±100 for the full control effect; nearly all actives have a fitted effect of over 55% in size
#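 Chicken DT40 Tdp1-/- cells stably complemented with human TDP1 were seeded at 400 cells/well in medium containing 20 nM camptothecin, exposed to pin-transferred compounds, and grown at 37 °C for at least 48 hr. Viability was read as ATP luminescence.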
# TDP1 cell noCPT: qHTS for Inhibitors of human tyrosyl-DNA phosphodiesterase 1 (TDP1): qHTS in cells in absence of CPT | Potency, µM (highest dose often 46.2 µM), for the others: at the highest dose activity change, negative = growth inhibition, usual class: inhibitors | DT40 Tdp1-/- hTDP1 cells, no CPT, ATP luminescence, 48 h | hit rate 15% among 420,000; also: potency is read from the fitted curve at half-maximal effect; % is scaled to controls: 0 for no effect and ±100 for the full control effect; nearly all actives have a fitted effect of over 55% in size
#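 Chicken DT40 Tdp1-/- cells complemented with human TDP1, screened without camptothecin (DMSO vehicle only), 400 cells/well. Compounds pin-transferred, cells incubated at 37 °C for at least 48 hr. Growth read as ATP-dependent luminescence (CellTiter-Glo, 30 min at RT).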
# TGFb SMAD3 inh: blocks TGF-b signaling; hit rate 1.2% among 410,000; HepG2 CAGA-GFP TGF-b/SMAD3 reporter, GFP fluorescence, 18 h; TGF-beta stimulated, 500 pg/mL final; Potency, µM (highest dose often 46.1 µM), for the others: at the top dose activity, negative = inhibition, actives largely listed as inhibitors; also: potency is read from the fitted curve at half-maximal effect; % is scaled to controls: 0 for no effect and ±100 for the full control effect; nearly all actives have a fitted effect of over 65% in size
#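 First, reporter cells (HEPG2 CAGA-GFP) rested 2 h at 37 degrees C. Next, compounds were pinned in and TGF-beta added to 500 pg/mL final. After 18 h, GFP was imaged per cell and summed per well.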
# TDP1 inh: TDP1 (human) enzyme inhibition; recombinant TDP1, AlphaScreen DNA substrate cleavage; Potency, µM (series often up to 130 µM), inactives show top-dose activity change, negative = inhibition, usual class: inhibitors; hit rate 0.28% among 350,000; also: potency is read from the fitted curve at half-maximal effect; % is scaled to controls: 0 for no effect and ±100 for the full control effect; nearly all actives have a fitted effect of over 40% in size
# Target sequence (Q9NUW8 whole entry, looked up): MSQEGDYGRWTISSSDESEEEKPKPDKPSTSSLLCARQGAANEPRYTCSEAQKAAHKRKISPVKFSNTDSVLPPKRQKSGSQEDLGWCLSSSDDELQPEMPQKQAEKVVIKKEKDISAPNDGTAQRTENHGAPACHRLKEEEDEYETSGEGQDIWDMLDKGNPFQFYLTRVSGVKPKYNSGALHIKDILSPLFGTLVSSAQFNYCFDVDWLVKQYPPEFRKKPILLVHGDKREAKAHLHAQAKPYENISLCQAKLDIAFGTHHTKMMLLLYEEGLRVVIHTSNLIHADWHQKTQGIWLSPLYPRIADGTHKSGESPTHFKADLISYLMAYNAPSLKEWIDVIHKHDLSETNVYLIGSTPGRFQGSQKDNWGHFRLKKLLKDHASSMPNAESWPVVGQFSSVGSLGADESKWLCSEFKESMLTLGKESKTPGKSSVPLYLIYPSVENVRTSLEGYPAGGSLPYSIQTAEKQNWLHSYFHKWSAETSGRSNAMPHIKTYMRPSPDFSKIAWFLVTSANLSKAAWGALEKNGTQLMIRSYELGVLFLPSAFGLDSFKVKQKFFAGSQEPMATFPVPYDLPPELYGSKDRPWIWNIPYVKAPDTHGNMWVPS
#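 Enzyme-compound mixtures sat 15 min at room temperature, followed by a 5 min reaction with 15 nM final substrate and 10 min with AlphaScreen beads. Recombinant human Tdp1 was used at 1 nM final.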
# HepG2 viability: kills HepG2 cells in TGF-b inhibitor counter-screen | Potency, µM (doses to about 46.1 µM), for inactives: at the highest dose activity change, negative = cytotoxicity, most hits filed as cytotoxic | AID 588856 | HepG2 CAGA-GFP viability, ATP luminescence, 18 h | hit rate 0.76% among 410,000; also: potency is read from the fitted curve at half-maximal effect
#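 HepG2 CAGA-GFP cells (1000/well, DMEM with 1% FBS) received compound, then TGF-beta at 500 pg/mL final, and were incubated 18 hours at 37 degrees C. Viability was read by CellTiter-Glo luminescence. Media-only wells were set as complete cell-killing and DMSO as no toxicity.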
# The depositor's hits bear a star; ? = inconclusive; · = not tested or not shown; [ ] = remark or other dose. Compounds with a hit are over-represented: about 19% of the library has one in this group of screens. Unless noted, calls follow the shape of the dose curve; as a rule, active = well fitted curve in the direction sought with a large enough effect; inconclusive = small, poorly fitted or top-dose-only effect, or another doubt; inactive = no such curve, though single readings can be large; an effect the other way counts as inactive or inconclusive.
SMILES,IL1B secr inh,TDP1 cell CPT,TDP1 cell noCPT,TGFb SMAD3 inh,TDP1 inh,HepG2 viability
O=C1CN(S(=O)(=O)c2cccc(Cl)c2Cl)CCN1,7.7,11.8%,4.8%,-0.6%,-5.2%,-19.2%
Cc1ccc(C(=O)Nc2ccc(-c3cn4cccnc4n3)cc2)cc1C,·,?,?,?,6.4%,-61.2%
COc1ccc(CC(=O)NC2CCN(CC(=O)N3CCCc4ccccc43)CC2)cc1OC,29.7,-22.0%,3.66µM*,4.0%,0.0%,-21.8%
COc1cccc(CNC(=O)c2cc(C3CC3)nc3c2cnn3C(C)C)c1,-52.9*,?,?,-0.2%,-2.5%,-23.3%
O=S(=O)(c1ccccc1)N1CCN=C1SCc1cccc(Cl)c1,0.0,?,20.6µM*,12.6µM*,-5.1%,-7.5%
COc1ccc(/C=C/C(=O)Nc2ccc(Cl)cc2Cl)cc1,·,6.0%,-18.5%,1.3%,-0.4%[12.3 µM],-38.7%
COCCNC(=O)CSc1nc2ccccc2nc1Cc1ccc(C)cc1,·,-25.5%,-16.3%,0.5%,0.0%,-24.1%
CCCCC(=O)NC(c1ccc(OC)cc1)c1ccc2cccnc2c1O (stereo not given),116.5,5.8µM*,9.2µM*,?,·,-4.9%
Cc1ccc(S(=O)(=O)c2nc(-c3cccs3)oc2SCC(N)=O)cc1,6.8,-2.1%,-12.5%,7.1%,5.9%,1.5%
CCc1ccc2c(c1)C(c1ccc([N+](=O)[O-])cc1)=NNC(c1ccc(F)cc1)=N2,-53.1*,20.6µM*,?,0.9%,0.0%,-1.0%
COc1ccc(-n2c(=O)c(-c3ccc(F)c(F)c3)nc3cncnc32)cc1,·,-5.6%,2.4%,·,·,·
CCOC(=O)C1CCN(C(=O)Cn2nc(C)n3nc(-c4ccc(CC)cc4)cc3c2=O)CC1,58.5,?,?,1.6%,0.0%,-2.8%
CC(=O)O[C@H]1CC2(C)[C@@H](C[C@@H](O)[C@H]3[C@@]4(C)CC[C@@H](O)[C@@H](C)[C@@H]4CC[C@@]32C)C1=C(CCC=C(C)C)C(=O)O (stereo not given in full),·,·,·,·,4.1%[56.1 µM],·
CCCN1CCN(c2cc3c(cc2F)c(=O)c(S(=O)(=O)c2ccc(CC)cc2)cn3CC)CC1,·,?,20.6µM*,?,-2.5%,-45.1%
COCCNC(=O)C1CCN(Cc2cc3ccccc3n2Cc2ccc(C)cc2)CC1,·,16.4µM*,20.6µM*,?,1.5%,-47.2%
Cn1c2ccc(F)cc2c2nnc(SCCN3CCCCC3)nc21,-59.7*,?,16.4µM*,-18.5%,4.5%,-25.7%
COc1cccc(-n2nc(C(N)=O)c(O)cc2=O)c1,11.7,1.6%,-20.0%,-4.6%,1.2%,-4.9%
CCN1CCN(c2nc(Nc3cccc(OC)c3)nc(N)c2[N+](=O)[O-])CC1,-28.8,13µM*,9.2µM*,-2.8%,·,-9.9%
CCC1(c2ccc(F)cc2)NC(=O)N(CC(=O)Nc2ccc(-c3nc4ccc(C)cc4s3)cc2)C1=O (stereo not given),96.0,13µM*,6.51µM*,-38.5%,5.5%,-39.7%
C/C(=N\NC(=O)c1ccc(CSc2cccc3cccnc23)cc1)C1CCCCC1,-4.4,12.6%,-9.7%,?,3.2%,-20.4%
CSc1cccc(NC(=O)NCc2cccc(CNC(=O)Nc3cccc(SC)c3)c2)c1,0.0,?,?,?,·,12.6µM*
Cc1ccc(CSc2nnc3ccc(-c4ccncc4)nn23)cc1,-25.7,-5.4%,-26.3%,-5.8%,3.6%,-7.0%
CCN(C(=O)c1cc2c(=O)oc3ccc(C)cc3c2s1)c1ccccc1C,·,?,?,-6.6%,2.3%,-3.9%
